# From PubChem BioAssay AID1224862 (National Center for Advancing Translational Sciences (NCATS), 2016)
# Results filed as inconclusive are left out. Values without a mark were called inactive. Active and inactive are the calls of the source. The call rests on the fitted dose curve; in most records, active means well fitted cell-killing curve with a large enough effect; inconclusive means small, poorly fitted or top-dose-only effect, or effect the other way; inactive means flat fitted curve, though single readings scatter.
# Assay: Compound cytotoxicity measured by an ATP content assay as a counter-screen for lead compounds in human astrocytoma cell line (SNB-19)
# Conditions: SNB-19 astrocytoma viability, ATP luminescence; series mostly up to 46.1 µM; activity change, negative = cytotoxicity: at the top concentration
# Protocol: National Center for Advancing Translational Sciences [NCATS] Johns Hopkins University School of Medicine Florida State University Assay Overview: Many compounds can cause cytotoxicity at high compound concentrations. […] The compound cytotoxicity may also cause side effects or toxicity in human. Thus, the compound cytotoxicity needs to be measured in each cell type and each compound incubation time - same as these in the compound screening assay. The compound cytotoxicity can be measured by cell viability assays such as the ATP content assay. We use an ATP content assay kit for cell viability measurement. It measures ATP content (level) in human astrocytoma cell line (SNB-19) using a luminescence readout that is proportional to viable cell numbers. Decrease in the luminescence signal after the compound treatment indicates reduced cell viability and cell death caused by compound treatment.
# Assay Protocol Summary: The medium for SNB-19 cells is composed of RPMI 1640 (ATCC, Cat.# 30-2001), 10% fetal bovine serum (FBS) (GE healthcare Life Sciences, Cat.# SH30071.03), and 1% Pen/Strep (Gibco, Cat.# 15140-122). The ATP content assay kit (PerkinElmer, Cat.# 6016731) was used to determine cell viability. The reagent was reconstituted and prepared as described by the manufacturer. Cells were seeded in 384- or 1536-well assay plates and cultured at 37 C with 5% CO2 for 16 to 20 hours. The typical cell seeding density in the 1536-well plate assay is 250 cells/well in 3ul medium for SNB-19 cells in tissue culture treated plates. Compounds were added to cells and incubated for a specific time such as 6, 24, or 72 hours before addition of the reagent mixture of the ATP content assay kit at 1:1 ratio. After incubation at room temperature for 10 minutes, the luminescence intensity in assay plates was measured using a ViewLux plate reader (PerkinElmer). […] The percentage inhibitions of the decreased cell viability by small molecules were then calculated that indicate compound cytotoxicity.
SMILES,"activity change, negative = cytotoxicity [%]",Potency
CN1CC(=O)N2C(Cc3c([nH]c4ccccc34)[C@H]2c2ccc3c(c2)OCO3)C1=O (stereo not given in full),12.4,–
O=c1c(-c2ccc(O)cc2)coc2cc(OC3O[C@H](CO)[C@H](O)[C@H](O)[C@H]3O)cc(O)c12 (stereo not given in full),-18.9,–
CCOCCOC(=O)/C=C/c1ccc(OC)cc1,15.8,–
Cc1cccc(/C=C/c2ccccc2)n1,-22.7,–
O=C(O)[C@@H](c1ccc(OCc2ccc3ccccc3n2)cc1)C1CCCC1,5.33,–
N#C/C(=C\c1ccc(O)c(O)c1)C(=O)Nc1ccccc1,9.03,–
CCN1CCC(n2cc(CNc3cc(Cl)c4ncc(C#N)c(Nc5ccc(F)c(Cl)c5)c4c3)nn2)CC1,-2.47,–
CS(=O)(=O)c1ccc(-c2cn3ccccc3n2)cc1,–,12.3 µM (active)
O=C(O)[C@H](CC(=O)N1C[C@@H]2CCCC[C@H]2C1)Cc1ccccc1,9.77,–
COCCn1c2c([n+](Cc3cnccn3)c1C)C(=O)c1ccccc1C2=O,–,0.0155 µM (active)
COc1ccc(-c2cc(=S)ss2)cc1,-1.94,–
C[C@H](NC(=O)C(=O)Nc1ccccc1C(C)(C)C)C(=O)N[C@@H](CC(=O)O)C(=O)COc1c(F)c(F)cc(F)c1F,0.887,–
COc1cccc2c1C(=O)c1c(O)c3c(c(O)c1C2=O)C[C@@](O)(C(=O)CO)C[C@@H]3O[C@H]1C[C@H](N)[C@H](O[C@@H]2CCCCO2)[C@H](C)O1,-20.6,–
CO[C@H]1C(=O)[C@]2(C)[C@@H](OC)C[C@H]3OC[C@@]3(OC(C)=O)[C@H]2[C@H](OC(=O)c2ccccc2)[C@]2(O)C[C@H](OC(=O)[C@H](O)[C@@H](NC(=O)OC(C)(C)C)c3ccccc3)C(C)=C1C2(C)C,8.56,–
Clc1ccccc1-c1nc(-c2ccncc2)no1,-16.2,–
O=C(O)CCC(=O)c1ccc(-c2ccccc2)cc1,-1.74,–
O=C1c2ccccc2C(=O)c2c1ccc(O)c2O,0.319,–
CCCS(=O)c1ccc2nc(NC(=O)OC)[nH]c2c1 (stereo not given),16.2,–
O=c1oc2cc(O)ccc2s1,-3.49,–
O=S(=O)(O)CCSSCCS(=O)(=O)O,-11.8,–

SMILES,"activity change, negative = cytotoxicity [%]",Potency
COc1cc2nc(N3CCN(C(=O)C4CCCO4)CC3)nc(N)c2cc1OC (stereo not given),7.25,–
Oc1cc(O)cc(/C=C/c2ccc(O)c(O)c2)c1,–,24.5 µM (active)
O=C(c1ccccc1)c1ccc2n1CCC2C(=O)O (stereo not given),0.488,–
Cc1csc(NC(=O)c2sc3nc4c(c(C(F)(F)F)c3c2N)CCC4)n1,–,4.35 µM (active)
CCCCCNC(=O)N1CCC(CN(Cc2ccc(Cl)cc2)Cc2ccc([N+](=O)[O-])s2)C1 (stereo not given),15.7,–
Nc1cc(C(F)(F)F)ccc1S,-3.16,–
[O-][n+]1ccccc1SSc1cccc[n+]1[O-],–,0.708 µM (active)
CC1(C)Cc2c(sc(NC(=S)NC(=O)c3ccccc3)c2C(=O)O)CO1,10.2,–
CC(=C(CCOC(=O)C(C)C)SSC(CCOC(=O)C(C)C)=C(C)N(C=O)Cc1cnc(C)nc1N)N(C=O)Cc1cnc(C)nc1N,-24.1,–
CC[C@]1(O)C[C@H]2CN(CCc3c([nH]c4ccccc34)[C@@](C(=O)OC)(c3cc4c(cc3OC)N(C=O)[C@H]3[C@@](O)(C(=O)OC)[C@H](OC(C)=O)[C@]5(CC)C=CCN6CC[C@]43[C@@H]65)C2)C1,0.512,–
CC(C)OC(=O)CCCC=CC[C@@H]1[C@H](C=C[C@@H](O)COc2cccc(C(F)(F)F)c2)[C@H](O)C[C@@H]1O,-1.19,–
C=CCCCCCCCCC(=O)O,-4.48,–
O=C1c2ccccc2-[n+]2ccc3c([nH]c4ccccc43)c21,–,4.35 µM (active)
O=C1NC(=O)C(=Cc2ccc(-c3ccc(F)cc3)o2)S1,-5.67,–
COc1cc(NC(C)CCCN)c2ncccc2c1 (stereo not given),7.08,–
CCOC1OC(=O)C[C@H]1NC(=O)[C@@H]1CCCN1C(=O)[C@@H](NC(=O)c1ccc(N)c(Cl)c1)C(C)(C)C (stereo not given in full),7.25,–
Cc1ccc(O)c(N=Nc2ccccc2)n1,–,7.74 µM (active)
CC(=O)OC(C)OC(=O)C(C)c1ccc(-c2ccccc2)c(F)c1 (stereo not given),-19.8,–
Cc1cc(O)c2c(c1)C(=O)c1cc(O)cc(O)c1C2=O,-13,–
CN1CC(=O)N/C1=N/C(=O)Nc1cccc(Cl)c1,-5.23,–
